Results reported in PubChem BioAssay (NCATS).
Several values for one entry are separate records, joined by “and”; a condition that tells them apart may be missing. Identical values can stand only once. Records with an inconclusive call do not appear. Some structures have more than one record in an assay (separate samples or runs), and their calls can disagree. Activity calls are given as the source filed them. Unless noted, the call rests on the fitted dose curve; in most records, active means well fitted curve in the direction sought with a large enough effect; inconclusive means small, poorly fitted or top-dose-only effect, or another doubt; inactive means no such curve, though single readings can be large; an effect the other way counts as inactive or inconclusive.

How the values were obtained:
[1] = target: Cytochrome P450 2D6 (Homo sapiens) (UniProt P10635); assay: Cytochrome P450 family 2 subfamily D member 6 (CYP2D6) small molecule antagonists: luciferase biochemical (cell-free) qHTS assay (AID 1645840; active means well fitted curve in the direction sought with a large enough effect in the repeat runs; an effect the other way counts as inactive or inconclusive; further: nearly all actives have a fitted effect of over 55% in size)
Summary of the method: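 P450-Glo CYP2D6 system: proluciferin substrate converted by enzyme to luciferin, read by luminescence proportional to activity. Enzyme-substrate mix with compound 10 min at room temperature, then NADPH regeneration 1 h before detection reagent.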

[2] = target: Cytochrome P450 2C9 (Homo sapiens) (UniProt P11712); assay: Cytochrome P450 family 2 subfamily C member 9 (CYP2C9) small molecule antagonists: luciferase biochemical (cell-free) qHTS assay (AID 1645842; active means well fitted curve in the direction sought with a large enough effect in the repeat runs; an effect the other way counts as inactive or inconclusive; further: nearly all actives have a fitted effect of over 55% in size)
Summary of the method: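 P450-Glo CYP2C9 system: proluciferin substrate with enzyme in mix containing 0.4% BSA, 10 min at room temperature, then NADPH regeneration solution added and incubated 1 h at 37C. Detection reagent stopped reaction; luminescence read after 20 min as RLU.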

[3] = Primary qHTS for inhibitors of nuclear receptor binding SET domain protein 2 (NSD2) in an isogenic RCH-ACV NSD2 p.E1099K mutant (9B) (AID 1645876); further: nearly all actives have a fitted effect of over 70% in size
[4] = Primary qHTS for inhibitors of nuclear receptor binding SET domain protein 2 (NSD2) in an RCH-ACV wild type WT cells (2C) (AID 1645877); further: nearly all actives have a fitted effect of over 70% in size
[5] = target: N-terminal Xaa-Pro-Lys N-methyltransferase 1 (Homo sapiens) (UniProt Q9BV86); assay: Confirmatory qHTS for Inhibitors of N-terminal methyltransferase 1 (NTMT1): MTaseGlo Assay (AID 1645874); further: nearly all actives have a fitted effect of over 65% in size
Summary of the method: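 SPKRIA peptide at 1 uM was methylated by 125 nM NTMT1 using 100 uM SAM over 30 min at room temperature, following a 15 min compound preincubation. Product SAH was detected luminescently.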
Potency means the concentration at half of the fitted maximal effect.

Cytochrome P450 2D6 (Homo sapiens), sequence (P10635 whole entry, looked up): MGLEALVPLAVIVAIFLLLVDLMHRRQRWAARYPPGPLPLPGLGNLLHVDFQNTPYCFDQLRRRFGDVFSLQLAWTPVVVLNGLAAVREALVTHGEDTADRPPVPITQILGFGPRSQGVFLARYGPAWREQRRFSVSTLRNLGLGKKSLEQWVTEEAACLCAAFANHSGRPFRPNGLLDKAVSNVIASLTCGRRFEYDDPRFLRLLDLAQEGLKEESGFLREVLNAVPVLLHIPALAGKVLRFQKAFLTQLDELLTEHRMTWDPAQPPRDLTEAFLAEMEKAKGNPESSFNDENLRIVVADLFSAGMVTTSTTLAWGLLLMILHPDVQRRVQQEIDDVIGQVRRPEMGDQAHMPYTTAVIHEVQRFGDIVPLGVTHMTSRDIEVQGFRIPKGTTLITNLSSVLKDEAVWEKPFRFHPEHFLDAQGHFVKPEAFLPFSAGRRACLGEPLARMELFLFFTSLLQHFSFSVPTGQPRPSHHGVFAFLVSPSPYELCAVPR
Cytochrome P450 2C9 (Homo sapiens), sequence (P11712 whole entry, looked up): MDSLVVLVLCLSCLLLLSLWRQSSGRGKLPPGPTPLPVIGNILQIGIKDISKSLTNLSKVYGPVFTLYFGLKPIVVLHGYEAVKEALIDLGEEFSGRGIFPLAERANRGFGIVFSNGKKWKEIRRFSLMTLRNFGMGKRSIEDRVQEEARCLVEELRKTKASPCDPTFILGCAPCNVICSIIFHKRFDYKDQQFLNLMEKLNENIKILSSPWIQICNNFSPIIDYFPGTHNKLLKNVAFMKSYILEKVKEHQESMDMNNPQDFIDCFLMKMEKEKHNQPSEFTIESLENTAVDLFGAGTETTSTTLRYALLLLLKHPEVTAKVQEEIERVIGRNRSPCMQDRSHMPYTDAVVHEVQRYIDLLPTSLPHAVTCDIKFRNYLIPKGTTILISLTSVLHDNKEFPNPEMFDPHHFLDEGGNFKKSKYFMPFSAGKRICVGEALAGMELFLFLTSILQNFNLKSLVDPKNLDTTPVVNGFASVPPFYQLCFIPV
N-terminal Xaa-Pro-Lys N-methyltransferase 1 (Homo sapiens), sequence (Q9BV86 whole entry, looked up): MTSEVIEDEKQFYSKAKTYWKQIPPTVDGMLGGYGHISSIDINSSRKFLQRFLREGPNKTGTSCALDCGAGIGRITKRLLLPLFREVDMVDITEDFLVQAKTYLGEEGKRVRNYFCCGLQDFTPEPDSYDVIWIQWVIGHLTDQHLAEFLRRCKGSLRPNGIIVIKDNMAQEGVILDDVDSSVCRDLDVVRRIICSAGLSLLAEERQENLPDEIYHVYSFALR

## O=C(CCc1nnc2n(Cc3ccc(Cl)cc3)c(=O)c3ccccc3n12)NCCC1=CCCCC1
[1]
  Potency: 7.56 µM (active)
[2]
  Potency: 4.77 µM (active)
[3]
  Potency: inactive
[4]
  Potency: inactive

## O=C(Cc1ccc(-c2ccccc2)cc1)NC1CCC1
[1]
  Potency: inactive
[2]
  Potency: 6.74 µM (active)
[3]
  Potency: inactive
[4]
  Potency: inactive

## O=C(NCc1ccccn1)Nc1nnc(-c2ccco2)o1
[1]
  Potency: inactive
[2]
  Potency: inactive
[3]
  Potency: inactive
[4]
  Potency: inactive

## COc1ccc([C@H]2CNC(=O)C2)cc1OC1CCCC1
[1]
  Potency: inactive
[2]
  Potency: inactive
[3]
  Potency: inactive
[4]
  Potency: inactive

## CCOc1ccc(NC(=S)N2CCC(C(O)(c3ccccc3)c3ccccc3)CC2)cc1
[1]
  Potency: 2.68 µM (active)
[2]
  Potency: 9.52 µM (active)
[3]
  Potency: inactive
[4]
  Potency: inactive

## CC(C)C(CO)Nc1nc(Nc2cc(N)cc(Cl)c2)c2ncn(C(C)C)c2n1 (centres undefined)
[1]
  Potency: 23.9 µM (active)
[2]
  Potency: 0.536 µM (active)
[3]
  Potency: 6.49 µM (active)
[4]
  Potency: 6.49 µM (active)

## CC[C@@H](N)CNc1ccnc(-c2cc(-c3cnn(C)c3)ccc2O)n1
[1]
  Potency: 9.52 µM (active)
[2]
  Potency: 13.5 µM (active)
[3]
  Potency: 1.29 µM (active)
[4]
  Potency: 1.03 µM (active)

## Cc1ccc(NC(=O)C(=O)NC2CC(C)(C)NC(C)(C)C2)cc1
[1]
  Potency: inactive
[2]
  Potency: inactive
[3]
  Potency: inactive
[4]
  Potency: inactive

## O=C(Nc1ccc(S(=O)(=O)Nc2ccccc2Cl)c(Cl)c1)c1ccccn1
[1]
  Potency: inactive
[2]
  Potency: 0.674 µM (active)
[3]
  Potency: inactive
[4]
  Potency: inactive

## COc1cc(C(=O)NC2CCN(C)CC2)c(F)cc1Nc1ncc2c(n1)N(C1CCCC1)CC(F)(F)C(=O)N2C
[1]
  Potency: inactive
[2]
  Potency: 5.35 µM (active)
[3]
  Potency: 0.059 µM (active)
[4]
  Potency: 0.0833 µM (active)

## COc1cc2ncnc(N3CCC(Oc4cnc5ccccc5n4)C3)c2cc1OC (centres undefined)
[1]
  Potency: inactive
[2]
  Potency: 10.7 µM (active)
[3]
  Potency: 0.258 µM (active)
[4]
  Potency: 0.145 µM (active)

## COc1ccc2[nH]c3c(-c4cccc5ccccc45)nccc3c2c1
[1]
  Potency: 0.0151 µM (active)
[2]
  Potency: 1.51 µM (active)
[3]
  Potency: 0.916 µM (active)
[4]
  Potency: 0.578 µM (active)

## COc1cc(Nc2nc3c(s2)CCCC3c2ccc(F)cc2)ccc1-n1cnc(C)c1 (centres undefined)
[1]
  Potency: 0.849 µM (active)
[2]
  Potency: 1.34 µM (active)
[3]
  Potency: 11.5 µM (active)
[4]
  Potency: 10.3 µM (active)

## O=[N+]([O-])c1cccc2[nH]c(CNc3nc(N4CCOCC4)nc4c3ncn4-c3ccsc3)nc12
[1]
  Potency: inactive
[2]
  Potency: 0.952 µM (active)
[3]
  Potency: 0.0649 µM (active)
[4]
  Potency: 0.0649 µM (active)

## NC(=O)c1cccc2cn(-c3ccc(C4CCCNC4)cc3)nc12 (centres undefined)
[1]
  Potency: inactive
[2]
  Potency: inactive
[3]
  Potency: 3.25 µM (active)
[4]
  Potency: 2.05 µM (active)

## c1ccc(-c2ncc(CN3CCN(c4ncccn4)CC3)[nH]2)cc1
[1]
  Potency: 0.952 µM (active)
[2]
  Potency: 2.13 µM (active)
[3]
  Potency: inactive
[4]
  Potency: inactive

## C[C@@H]1CN(Cc2ccccc2)C[C@H]1c1nc2c(cnn2C2CCOCC2)c(=O)[nH]1
[1]
  Potency: inactive
[2]
  Potency: inactive
[3]
  Potency: inactive
[4]
  Potency: inactive

## CCc1cc(CN2CC(C(=O)O)C2)sc1-c1noc(-c2ccc(Oc3ccccc3)cc2)n1
[1]
  Potency: inactive
[2]
  Potency: inactive
[3]
  Potency: 10 µM (active)
[4]
  Potency: 10 µM (active)

## CNC(=S)NS(=O)(=O)c1cc(CCNC(=O)c2cc(Cl)ccc2OC)ccc1OC
[1]
  Potency: inactive
[2]
  Potency: 6.74 µM (active)
[3]
  Potency: inactive
[4]
  Potency: inactive

## CNC(=O)c1cccc(-c2ccc3c(N4CCOC[C@@H]4C)nc(N4CCOC[C@@H]4C)nc3n2)c1
[1]
  Potency: inactive and 15.1 µM (active)
[2]
  Potency: 12 µM (active) and 10.7 µM (active)
[3]
  Potency: 129 nM (active) and 326 nM (active) and 148 nM (active)
[4]
  Potency: 230 nM (active) and 326 nM (active) and 296 nM (active)

## CCOc1cc(CC(=O)NC(CC(C)C)c2ccccc2N2CCCCC2)ccc1C(=O)O (centres undefined)
[1]
  Potency: inactive
[2]
  Potency: inactive
[3]
  Potency: inactive
[4]
  Potency: inactive

## O=C(CCCCN1CCOCC1)Nc1ccc(-c2cccnc2)cc1
[1]
  Potency: 6.01 µM (active)
[2]
  Potency: inactive
[3]
  Potency: inactive
[4]
  Potency: inactive

## CCN1CCN(Cc2ccc(NC(=O)c3ccc(C)c(/C=C/c4cnc5[nH]ccc5c4OC)c3)cc2C(F)(F)F)CC1
[1]
  Potency: 6.74 µM (active)
[2]
  Potency: 12 µM (active)
[3]
  Potency: 129 nM (active) and 1.05 µM (active)
[4]
  Potency: 230 nM (active) and 1.18 µM (active)

## NC(=O)Nc1cc(-c2cccc(F)c2)sc1C(=O)NC1CCCNC1 (centres undefined)
[1]
  Potency: inactive
[2]
  Potency: inactive
[3]
  Potency: 0.0728 µM (active)
[4]
  Potency: 0.0817 µM (active)

## COc1c(Nc2ncc(Cl)c(N[C@H]3[C@@H](C(N)=O)[C@@H]4C=C[C@H]3C4)n2)ccc2c1CC[C@@H](N1CCOCC1)CC2
[1]
  Potency: 19 µM (active)
[2]
  Potency: 6.01 µM (active)
[3]
  Potency: 3.25 µM (active)
[4]
  Potency: 3.25 µM (active)

## COc1cc2c(NC3CCN(CC4CCCCC4)CC3)nc(N3CCCN(C(C)C)CC3)nc2cc1OCCCN1CCCCC1
[5]
  Potency: 34.5 µM (active)

## CCNC(=O)Nc1ccc(-c2nc3c(c(N4CCOC[C@@H]4C)n2)CCN(c2ncccn2)C3)cc1
[1]
  Potency: 10.7 µM (active)
[3]
  Potency: 0.0728 µM (active)
[4]
  Potency: 0.103 µM (active)
